# Results from the supplement of paper PMC10127200.
# Structures can show the parent of a compound that is named as a salt.
# System: DU145
# Assay: Euclidean distance of Cell Painting phenotypic profile (signed KS, 77 features) to DMSO centroid (dimensionless distance); 5 or 10 uM (library dependent); higher = stronger phenotypic change vs DMSO (phenoactivity)
# Settings: 48 h
# Summary of the method: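 Library compounds were applied at 10 or 5 uM, depending on the library, with 0.1% DMSO final, for 48 h to five cancer lines and a healthy fibroblast line. After staining, cells were imaged confocally at 20X across 9 fields per well, and Harmony extracted 77 features, each scored as a signed Kolmogorov-Smirnov statistic against vehicle wells on the same plate. Phenoactivity is the Euclidean distance between each profile and the median vehicle profile, with profiles first plate-position corrected, correlation-weighted and averaged over replicates at the top dose.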
row,Compound,Euclidean distance
1,CN(C)CCOc1ccc(/C(=C(/CCCl)c2ccccc2)c2ccccc2)cc1 [Toremifene Citrate],1.81
2,CS(=O)(=O)CCC#N [Dapansutrile (OLT1177)],2.91
3,Nc1ccn([C@@H]2O[C@H](CO)[C@@H](O)C2(F)F)c(=O)n1 [Gemcitabine],3.26
4,CCN1CCN(Cc2ccc(-c3cc4c(N[C@H](C)c5ccccc5)ncnc4[nH]3)cc2)CC1,1.92
5,Cc1ccc(C(=O)Nc2ccc(CN3CCN(C)CC3)c(C(F)(F)F)c2)cc1C#Cc1cnc2cccnn12,6.75
6,Cc1cc(CC(C)CC(C)(C)C)n(O)c(=O)c1 (centres undefined) [Piroctone Olamine],4.37
7,CNC(=O)c1cc(Oc2ccc3nc(N[C@@H]4CCCC[C@H]4O)sc3c2)ccn1,1.3
8,COc1ccccc1S(=O)(=O)Nc1ccc2c(c1)CN(C)C(=O)N2,1.91
9,O=c1[nH]c(=O)n([C@H]2C[C@H](O)[C@@H](CO)O2)cc1I [Idoxuridine],2.3
10,C[C@]12CCC(=O)C=C1CC[C@@H]1[C@@H]2[C@@H](O)C[C@@]2(C)[C@H]1CC[C@]2(O)C(=O)CO [Hydrocortisone],2.09
11,CCOC(=O)[C@H](CCc1ccccc1)N[C@@H](C)C(=O)N1CCC[C@H]1C(=O)O [Enalapril Maleate],0.694
12,O=S1(=O)CCN(CN2CCS(=O)(=O)NC2)CN1 [Taurolidine],0.913
13,CC(=O)O[C@H]1Cc2ccccc2N(C(N)=O)c2ccccc21 [Eslicarbazepine Acetate],0.966
14,C[C@]12CC[C@@H]3c4ccc(OC(=O)c5ccccc5)cc4CC[C@H]3[C@@H]1CC[C@@H]2O [Estradiol Benzoate],0.933
15,Nc1nc(N)c(N=O)c(OCC2CCCCC2)n1,0.998
16,CN1CCN(c2ccc3nc(-c4c(N)c5c(F)cccc5[nH]c4=O)[nH]c3c2)CC1 [Dovitinib (TKI-258) Dilactic Acid],2.01
17,Cc1cccc(Oc2cnc(=O)[nH]c2)c1,1.39

row,Compound,Euclidean distance
1,CC(C)(C)CC(C)(C)c1ccc(OCCOCC[N+](C)(C)Cc2ccccc2)cc1 [Benzethonium Chloride],2.15
2,O=C(NC1CCNCC1)c1n[nH]cc1NC(=O)c1c(Cl)cccc1Cl,2.81
3,CCCNCC(O)COc1ccccc1C(=O)CCc1ccccc1 (centres undefined) [Propafenone HCl],1.37
4,CCCC(=O)Nc1ccc(OCC(O)CNC(C)C)c(C(C)=O)c1 (centres undefined) [Acebutolol HCl],1.23
5,COC(=O)C1=CO[C@@H](O[C@@H]2O[C@H](CO)[C@@H](O)[C@H](O)[C@H]2O)[C@@H]2[C@@H](C)[C@@H](O)C[C@H]12 [Loganin],1.02
6,NCCS [Cysteamine HCl],0.624
7,Cc1nc(Nc2ncc(C(=O)Nc3c(C)cccc3Cl)s2)cc(N2CCN(CCO)CC2)n1 [Dasatinib Monohydrate],6.08
8,N[C@@H]1CCCCN(c2c(F)cc3c(=O)c(C(=O)O)cn(C4CC4)c3c2Cl)C1 [Besifloxacin HCl],0.808
9,N=C(N)NC(=O)c1nc(Cl)c(N)nc1N [Amiloride HCl dihydrate],1.11
10,C[C@@H](Oc1ccc2[nH]nc(/C=C/c3cnn(CCO)c3)c2c1)c1c(Cl)cncc1Cl,3.07
11,Nc1ccc(S(=O)(=O)Nc2ccnn2-c2ccccc2)cc1 [Sulfaphenazole],1.03
12,CC(C)CC(=O)Nc1n[nH]c2c1CN(C(=O)C1CCN(C)CC1)C2(C)C,2.9
13,O=C1NC(=O)C(=Cc2ccc(-c3ccc(F)cc3)o2)S1 (stereo in doubt),1.43
14,Cn1c(=O)cc(N2CCC[C@@H](N)C2)n(Cc2cc(F)ccc2C#N)c1=O [Trelagliptin succinate],1.04
15,CC[C@H]1OC(=O)C[C@@H](O)[C@H](C)[C@@H](O[C@@H]2O[C@H](C)[C@@H](O[C@H]3C[C@@](C)(O)[C@@H](O)[C@H](C)O3)[C@H](N(C)C)[C@H]2O)[C@@H](CC=O)C[C@@H](C)C(=O)/C=C/C(C)=C/[C@@H]1CO[C@@H]1O[C@H](C)[C@@H](O)[C@@H](OC)[C@H]1OC [Tylosin],0.612
16,CN1C(N)=N[C@](C)(c2cc(NC(=O)c3ccc(F)cn3)ccc2F)CS1(=O)=O [Verubecestat (MK-8931)],0.609
17,CC(=O)OCC(=O)[C@@]1(O)CC[C@H]2[C@@H]3CCC4=CC(=O)CC[C@]4(C)[C@H]3[C@@H](O)C[C@@]21C [Hydrocortisone acetate],1.4
